In article PMC5540273 (PLoS ONE, 2017):

Experiments:
Conditions in all cases: concentration: 1 μM, replicates: in singlicate; n = 1
FYN = system: FYN
GAK = system: GAK
GCN2(Kin.Dom.2,S808G) = system: T1, GCN2(Kin.Dom.2,S808G)
T1 construct: gene EIF2AK4

GRK1 = system: GRK1
GRK2 = system: T2, GRK2
T2 construct: gene ADRBK1

GRK3 = system: T3, GRK3
T3 construct: gene ADRBK2

GRK4 = system: GRK4
GRK7 = system: GRK7
GSK3A = system: GSK3A
GSK3B = system: GSK3B
HASPIN = system: T4, HASPIN
T4 construct: gene GSG2

HCK = system: HCK
HIPK1 = system: HIPK1
HIPK2 = system: HIPK2
HIPK3 = system: HIPK3
HIPK4 = system: HIPK4
HPK1 = system: HPK1
HUNK = system: HUNK
ICK = system: ICK
IGF1R = system: IGF1R
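Note: KINOMEscan kinase panel screen.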

Row | Compound | %Inh (FYN) [%] | %Inh (GAK) [%] | %Inh (GCN2(Kin.Dom.2,S808G)) [%] | %Inh (GRK1) [%] | %Inh (GRK2) [%] | %Inh (GRK3) [%] | %Inh (GRK4) [%] | %Inh (GRK7) [%] | %Inh (GSK3A) [%] | %Inh (GSK3B) [%] | %Inh (HASPIN) [%] | %Inh (HCK) [%] | %Inh (HIPK1) [%] | %Inh (HIPK2) [%] | %Inh (HIPK3) [%] | %Inh (HIPK4) [%] | %Inh (HPK1) [%] | %Inh (HUNK) [%] | %Inh (ICK) [%] | %Inh (IGF1R) [%]
1 | CC(C)NCC(Cc1ccccc1)NC(=O)c1cc(Br)c(-c2ccnc3[nH]ccc23)s1.Cl.Cl (stereo not shown) [GSK1383281] | 2 | 51 | 33 | 72 | 79 | 87 | 0 | 91.5 | 7 | 0 | 89 | 0 | 30 | 0 | 35 | 91.6 | 44 | 0 | 11 | 4
2 | CCn1cnc2c(NCc3ccccc3)ncnc21 [SKF-96418] | 0 | 0 | 0 | 39 | 0 | 0 | 6 | 0 | 0 | 35 | 10 | 9 | 27 | 9 | 33 | 33 | 0 | 48 | 0 | 0
3 | O=C(Nc1c(F)cccc1F)c1cc(C(=O)c2ccccc2F)c[nH]1 [GSK1326180] | 0 | 0 | 0 | 0 | 0 | 35 | 0 | 0 | 10 | 1 | 22 | 0 | 0 | 44 | 0 | 0 | 50 | 24 | 0 | 18
4 | CC(C)c1nc(-c2cccc(NS(=O)(=O)c3c(F)cccc3F)c2)c(-c2ccnc(Nc3ccc(N4CCOCC4)nc3)n2)s1.Cl [GSK1723980] | 98.6 | 91.2 | 100 | 9 | 0 | 0 | 0 | 0 | 74 | 15 | 0 | 98.3 | 93.2 | 57 | 69 | 83 | 55 | 0 | 32 | 0
5 | Cn1cc(-c2ccc3c(c2)CCN3C(=O)Cc2cc(F)cc(C(F)(F)F)c2)c2c(N)ncnc21 [GSK2635225] | 41 | 21 | 2 | 0 | 0 | 0 | 3 | 0 | 8 | 2 | 9 | 0 | 16 | 0 | 17 | 13 | 31 | 9 | 0 | 30
6 | Cc1ccc(-c2ccc3occ(-c4ccc(S(C)=O)cc4)c3c2)nn1 (stereo not shown) | 0 | 0 | 1 | 12 | 0 | 0 | 7 | 0 | 3 | 0 | 42 | 0 | 42 | 2 | 0 | 0 | 0 | 0 | 0 | 0
7 | CC(=O)Nc1cn2nc(Oc3cccc(NC(=O)c4cccc(C(F)(F)F)c4)c3)ccc2n1 | 96.7 | 0 | 37 | 0 | 0 | 0 | 1 | 0 | 20 | 0 | 0 | 98.2 | 35 | 0 | 0 | 19 | 59 | 43 | 0 | 8
8 | COC(=O)Nc1nc2cc(Oc3ccc(NC(=O)Nc4cccc(SC)c4)cc3)ccc2[nH]1.Cl [GW697999] | 19 | 21 | 9 | 0 | 0 | 57 | 0 | 0 | 0 | 0 | 0 | 12 | 5 | 0 | 1 | 36 | 30 | 28 | 0 | 5
